Data taken from the supplement of paper PMC7366291.
Structures can show the parent of a compound that is named as a salt. ± gives the standard deviation or the standard deviation of the averaged measurements.

Columns and labels:
Conditions in all cases: 25 µM; exposure: 24-48 hpf
[1] = test system: Danio rerio Tg(wt1b:EGFP) embryo, pronephros; assay: glomerular separation, fold change vs DMSO control; higher = glomeruli further apart (abnormal)
Outline: (§1)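 Dechorionated Tg(wt1b:EGFP) zebrafish embryos were treated with 25 μM compound in 0.5% DMSO, in HEPES-buffered E3 with 0.003% PTU, from 24 to 48 hpf at 28.5°C. On maximum projections of dorsal pronephros images, 16 hand-placed reference points in Fiji gave distances and angles, and values more than 2 SD from the feature mean were left out. Results are fold changes over the mean of same-day DMSO-treated embryos.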

[2] = test system: Danio rerio Tg(wt1b:EGFP) embryo, pronephros; assay: glomerular width (mean of left and right), fold change vs DMSO control; higher = wider glomerulus
Outline: as §1

[3] = test system: Danio rerio Tg(wt1b:EGFP) embryo, pronephros; assay: fraction of imaged embryos annotated as normal kidney; higher = less nephrotoxic; extreme values may be limits of the assay
Outline: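 Embryos of the Tg(wt1b:EGFP) zebrafish line were dechorionated and held in 12-well plates with 25 μM compound in 0.5% DMSO and 5 mM HEPES-buffered E3 containing 0.003% PTU, from 24 to 48 hpf at 28.5°C. Larvae were then anaesthetised with tricaine, set dorsal side up in agarose-filled 96-well plates, and their pronephroi imaged by widefield fluorescence at 470 nm over 10 z-slices. Each value is the fraction of embryos per treatment placed in the normal-kidney category after manual annotation of maximum projections.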

[4] = test system: Danio rerio Tg(wt1b:EGFP) embryo, pronephros; assay: pronephric angle neck segment to proximal convoluted tubule (mean of left and right), fold change vs DMSO control; higher = larger pronephric angle
Outline: as §1

Question: For COC(=O)Nc1nc2cc(C(=O)c3ccccc3)ccc2[nH]1 [Mebendazole], which glomerular separation [1] is on record?
Answer: 4.75 ± 1.7

Question: And the glomerular width [2]?
Answer: 0.552 ± 0.014

Question: What about the “fraction of imaged embryos annotated as normal kidney” value (from here on “fraction of imaged embryos annotated”) [3] of the same molecule?
Answer: 0

Question: And the “pronephric angle neck segment” value [4]?
Answer: 1.91 ± 0.057

Question: What does the source list for Cc1ncc([N+](=O)[O-])n1CC(C)O (configuration not stated) [Secnidazole]?
Answer: glomerular separation [1]: 0.775 ± 0.29; glomerular width [2]: 0.9842 ± 0.0045; fraction of imaged embryos annotated as normal kidney [3]: 0.833; pronephric angle neck segment [4]: 0.9777 ± 0.0024

Question: What does the source list for CN1CCN(C(c2ccccc2)c2ccc(Cl)cc2)CC1 (configuration not stated) [Chlorcyclizine hydrochloride]?
Answer: glomerular separation [1]: 1.13 ± 0.62; glomerular width [2]: 0.995 ± 0.017; fraction of imaged embryos annotated as normal kidney [3]: 0.917; pronephric angle neck segment [4]: 0.966 ± 0.022

Question: Which glomerular separation [1] does the source give for COc1ccc2cc([C@H](C)C(=O)O)ccc2c1 [Naproxen] here?
Answer: 2.89 ± 1.8

Question: And the glomerular width [2]?
Answer: 0.9508 ± 0.0065

Question: What about the “fraction of imaged embryos annotated” value [3] of the same molecule?
Answer: 0.167

Question: What about the “pronephric angle neck segment” value [4] of the same molecule?
Answer: 1.52 ± 0.036

Question: For CC(=O)Nc1ccc(O)cc1 [Acetaminophen], which glomerular separation [1] is on record?
Answer: 0.86 ± 0.31

Question: What about the glomerular width [2] of the same molecule?
Answer: 0.987 ± 0.037

Question: And the “fraction of imaged embryos annotated” value [3]?
Answer: 1

Question: What about the “pronephric angle neck segment” value [4] of the same molecule?
Answer: 0.9829 ± 0.0034

Question: Which glomerular separation [1] does the source give for Cc1c(OCC(F)(F)F)ccnc1C[S+]([O-])c1nc2ccccc2[nH]1 (configuration not stated) [Lansoprazole] here?
Answer: 1.25 ± 0.57

Question: And the glomerular width [2]?
Answer: 0.949 ± 0.04

Question: And the “fraction of imaged embryos annotated” value [3]?
Answer: 0.333

Question: What about the “pronephric angle neck segment” value [4] of the same molecule?
Answer: 1.17 ± 0.034

Question: For Nc1ccc(S(=O)(=O)NC(=O)c2ccccc2)cc1 [Sulfabenzamide], which glomerular separation [1] is on record?
Answer: 1.2 ± 0.49

Question: And the glomerular width [2]?
Answer: 0.98 ± 0.04

Question: What about the “fraction of imaged embryos annotated” value [3] of the same molecule?
Answer: 0.667

Question: What about the “pronephric angle neck segment” value [4] of the same molecule?
Answer: 1.09 ± 0.0044

Question: Which results are given for CCN(CC)CCOC(=O)C1(c2ccc([N+](=O)[O-])cc2)CCCC1 [Nitrocaramiphen hydrochloride]?
Answer: glomerular separation [1]: 0.899 ± 0.43; glomerular width [2]: 0.971 ± 0.037; fraction of imaged embryos annotated as normal kidney [3]: 0.909; pronephric angle neck segment [4]: 0.984 ± 0.075

Question: How did the glomerular separation [1] turn out when C[C@@H]1C[C@H]2[C@@H]3C[C@H](F)C4=CC(=O)C=C[C@]4(C)[C@@]3(Cl)[C@@H](O)C[C@]2(C)[C@H]1C(=O)COC(=O)C(C)(C)C [Clocortolone pivalate] was run?
Answer: 1.59 ± 0.52

Question: And the glomerular width [2]?
Answer: 1.26 ± 0.019

Question: What about the “fraction of imaged embryos annotated” value [3] of the same molecule?
Answer: 0.167

Question: And the “pronephric angle neck segment” value [4]?
Answer: 1.077 ± 0.009

Question: With NC(=O)c1cnccn1 [Pyrazinamide] as the molecule, how does the glomerular separation [1] read?
Answer: 0.862 ± 0.21

Question: What about the glomerular width [2] of the same molecule?
Answer: 1.04 ± 0.034

Question: What about the “fraction of imaged embryos annotated” value [3] of the same molecule?
Answer: 0.667

Question: And the “pronephric angle neck segment” value [4]?
Answer: 0.9361 ± 0.0033

Question: With Cc1cccc(Nc2ccccc2C(=O)O)c1C [Mefenamic acid] as the molecule, how does the glomerular separation [1] read?
Answer: 5.08 ± 1.4

Question: What about the glomerular width [2] of the same molecule?
Answer: 0.617 ± 0.064

Question: And the “fraction of imaged embryos annotated” value [3]?
Answer: 0

Question: And the “pronephric angle neck segment” value [4]?
Answer: 1.63 ± 0.059

Question: Which glomerular separation [1] does the source give for CC1=C(C(=O)O)N2C(=O)[C@@H](NC(=O)[C@H](N)c3ccc(O)cc3)[C@H]2SC1 [Cefadroxil] here?
Answer: 1.23 ± 0.49

Question: And the glomerular width [2]?
Answer: 1.08 ± 0.042

Question: And the “fraction of imaged embryos annotated” value [3]?
Answer: 0.833

Question: What about the “pronephric angle neck segment” value [4] of the same molecule?
Answer: 0.923 ± 0.049

Question: For CN1CCN2c3ccccc3Cc3ccccc3C2C1 (configuration not stated) [Mianserine hydrochloride], which glomerular separation [1] is on record?
Answer: 1.3 ± 0.59

Question: And the glomerular width [2]?
Answer: 0.983 ± 0.035

Question: What about the “fraction of imaged embryos annotated” value [3] of the same molecule?
Answer: 0.833

Question: And the “pronephric angle neck segment” value [4]?
Answer: 0.9786 ± 0.0076
